14 molecules from PubChem BioAssay can be followed below.

The source made the active and inactive calls.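 How the source made its calls, unless noted: active means fluorescence slope after compound addition differing from the mean of all screened samples at 99.7% confidence, in either direction; inactive means the rest.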

Assay [1] in a line: inhibitors of TNFa-induced NFkB p65 translocation, primary screen, imaging, HUVEC, MLSMR starter and 10KST1 sets (AID 438;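 active means inhibition above 20% together with a positive visual image hit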;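 further: compound added about 3h40 before a 20 min TNFalpha stimulation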;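 on inhibition: signal is the nuclear over cytoplasmic p65 intensity ratio per well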). The note with it: HUVEC TNFa-induced p65 nuclear translocation; cell count: measured here: nuclei count (cytotoxicity indicator), at 2.08 µM; inhibition: at 2 µM, stronger effect = higher value, 0% TNFa-plus-vehicle, 100% no-TNFa wells.
Assay [2] is described as follows: inhibitors of mutant huntingtin aggregation, primary screen, imaging, exon1htt(103Q)mCFP cells, high-content imaging (AID 483;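 active means visual image review flags a hit and inhibition of aggregation exceeds 20%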;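 further: compound exposure lasted 3 days before fixation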;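 on nuclei count: percent of the per-plate median nuclei count of sample wells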). The conditions noted are these: exon1htt(103Q)mCFP cell line, aggregate imaging, at 2 µM; inhibition of aggregation: stronger effect = higher value; nuclei count: measured here: cell count, toxicity.
Assay [3] is described as follows: inhibitors of E-selectin induction by TNFa, primary screen, imaging, HUVEC, immunofluorescence, MLSMR starter and 10KST1 sets (AID 487;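 active means visually confirmed hit in the image check and inhibition above 20%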;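 on inhibition: signal is fraction of cell area covered by stained E-selectin grains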;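 on nuclei count: 100% = median nuclei count of all wells on the same plate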). The conditions noted are these: HUVEC TNFalpha-induced E-selectin immunofluorescence imaging, at 2 µM; inhibition: stronger effect = higher value; nuclei count: measured here: cell number, toxicity.
The target in assay [4] is Voltage-gated potassium channel subunit beta-2 (Rattus norvegicus) (UniProt P62483). The experiment in a line: KvBeta enzyme negative modulators, primary screen, biochemical, NADPH fluorescence (AID 622;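 active means fluorescence slope higher than the sample average by over 3 SD, cut at about -0.22 in these data, passing the limit was not always enough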;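 further: slope of raw intensity against log time taken from 70 to 1610 s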). The note with it: recombinant KvBeta, 4-cyanobenzaldehyde reduction, at 10 µM, stronger effect = higher value.
Voltage-gated potassium channel subunit beta-2 (Rattus norvegicus), sequence (P62483 whole entry, looked up): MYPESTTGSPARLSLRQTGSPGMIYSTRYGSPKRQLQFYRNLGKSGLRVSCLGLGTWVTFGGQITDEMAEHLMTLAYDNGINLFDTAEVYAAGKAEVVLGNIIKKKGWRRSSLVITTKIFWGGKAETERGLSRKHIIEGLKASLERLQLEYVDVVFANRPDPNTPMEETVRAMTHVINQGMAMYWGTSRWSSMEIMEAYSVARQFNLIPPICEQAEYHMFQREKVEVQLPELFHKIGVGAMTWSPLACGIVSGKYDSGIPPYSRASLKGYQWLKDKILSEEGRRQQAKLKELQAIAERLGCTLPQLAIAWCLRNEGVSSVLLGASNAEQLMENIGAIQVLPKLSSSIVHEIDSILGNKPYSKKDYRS
Assay [5] shares this target. Kind of assay: KvBeta positive modulators, primary screen, biochemical, NADPH fluorescence (AID 623;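 active means NADPH fluorescence slope more negative than the mean of all samples by about 3 SD, 99.7% confidence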;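 further: fluorescence intensity change per second fitted from 20 to 320 s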). The conditions noted are these: Recombinant KvBeta, NADPH fluorescence decrease slope, 10 min; at 10 µM; stronger effect = lower value.
The target of assay [6] is Alpha-2C adrenergic receptor (Homo sapiens) (UniProt P18825). Kind of assay: modulators of alpha2C/GIRK thallium flux, primary screen, cell-based, HEK293 alpha2C/GIRK1/2 (AID 624).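 Further: slope of fluorescence ratio to pre-addition baseline per second over 15 to 24 s.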 The conditions noted are these: thallium flux BTC fluorescence, at 10 µM, actives lie on both sides.
Alpha-2C adrenergic receptor (Homo sapiens), sequence (P18825 whole entry, looked up): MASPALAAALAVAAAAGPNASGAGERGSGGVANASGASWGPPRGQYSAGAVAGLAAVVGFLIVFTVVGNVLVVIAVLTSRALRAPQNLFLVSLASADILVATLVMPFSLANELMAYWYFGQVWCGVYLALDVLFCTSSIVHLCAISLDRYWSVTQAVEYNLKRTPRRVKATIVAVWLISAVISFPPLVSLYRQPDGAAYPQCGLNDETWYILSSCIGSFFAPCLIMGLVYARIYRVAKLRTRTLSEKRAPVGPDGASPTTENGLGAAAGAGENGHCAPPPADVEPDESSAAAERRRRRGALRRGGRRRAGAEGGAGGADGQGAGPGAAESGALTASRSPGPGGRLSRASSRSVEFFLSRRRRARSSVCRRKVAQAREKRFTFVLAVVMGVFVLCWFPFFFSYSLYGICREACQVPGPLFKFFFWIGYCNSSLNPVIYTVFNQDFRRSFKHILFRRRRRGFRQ
Assay [7] in a line: inhibitors of Sendai virus-induced IRF3 signaling, primary screen, TLR/RLR signaling modifier project, cell-based, Sendai virus stimulus, luciferase, 10K MLSCN set (AID 602276;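 active means inhibition at or above 50% at 10 µM; inactive means inhibition below 50%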;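 further: firefly luciferase from ISG56 promoter only with Renilla not read in this screen; 0% = Sendai virus plus DMSO and 100% = medium plus DMSO without virus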). The conditions noted are these: HEK293 RL24 IRF3 luciferase reporter, at 10 µM, stronger effect = higher value.
A short description of assay [8]: inhibitors of poly I:C-induced TLR3 signaling, primary screen, cell-based, poly I:C stimulus, luciferase, 10K MLSCN set (AID 602277;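 active means inhibition of the reporter signal at or above 50%; inactive means inhibition below 50%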). The conditions noted are these: HEK293-TLR3 RL24 IRF3 luciferase reporter, at 10 µM, stronger effect = higher value.

For orientation: inhibition means the change of the read-out against control, counted positive when it falls. As to `COc1ccc(C(=O)N2CCSC2=S)cc1OC`, the cell count in assay [1] was 677. For the same molecule, the inhibition in assay [1] is -19.3% (inactive); in assay [3], 55.8% (inactive); in assay [7] it was 4.55% (inactive); in assay [8], 15% (inactive). Also, in assay [2], the inhibition of aggregation was -13.4% (inactive). For the same molecule, the nuclei count in assay [2] is 97.5%; in assay [3], 82.9%. Further, the fluorescence slope in assay [4] was -0.457 (inactive). In addition, the NADPH fluorescence slope in assay [5] is -2.6e-05 (inactive). In addition, the slope in assay [6] is 0.00338 (inactive).

Consider `CC(=O)c1cccc(N(CC(=O)N2CCCC2)S(C)(=O)=O)c1`, for which the cell count in assay [1] was determined as 529. Moreover, the inhibition in assay [1] was -5.4% (inactive); in assay [3] it was -11.1% (inactive); in assay [7], 13.6% (inactive); in assay [8] it was 20% (inactive). Further, in assay [2], the inhibition of aggregation was 14.6% (inactive). Also, the nuclei count turned out to be 88.4% in assay [2] and 94.9% in assay [3]. Besides, in assay [4], the fluorescence slope was -0.467 (inactive). Besides, the NADPH fluorescence slope in assay [5] is 2.1e-05 (inactive). Besides, the slope in assay [6] was 0.00662 (inactive).

Turning to `O=C(CCCCn1c(=O)c2ccccc2n(Cc2ccc(Cl)cc2)c1=O)NCc1ccco1`, the cell count in assay [1] came out at 613. Besides, the inhibition in assay [1] is -7.3% (inactive); in assay [3], -95.8% (inactive); in assay [7], 45.2% (inactive); in assay [8] it was 33.2% (inactive). Also, in assay [2], the inhibition of aggregation was -8.5% (inactive). Also, the nuclei count in assay [2] came to 81.8%; in assay [3] it was 110%. Besides, the fluorescence slope in assay [4] is -0.466 (inactive). In addition, the NADPH fluorescence slope in assay [5] is -1.3e-05 (inactive). Also, in assay [6], the slope was 0.00636 (inactive).

Turning to `COCCn1nnnc1CN(CCCN1CCOCC1)Cc1cc2c(C)ccc(C)c2[nH]c1=O`, the cell count in assay [1] worked out at 612. In addition, the inhibition is -8.8% (inactive) in assay [1], 19.5% (inactive) in assay [3], -10.5% (inactive) in assay [7] and 15.5% (inactive) in assay [8]. Besides, the inhibition of aggregation in assay [2] was -0.2% (inactive). Further, the nuclei count was determined as 112% in assay [2] and 92.4% in assay [3]. In assay [4], the fluorescence slope was -0.49 (inactive). In addition, the NADPH fluorescence slope in assay [5] is 3e-05 (inactive). The slope in assay [6] is 0.00345 (inactive).

Regarding `CCOc1ccc(C2CC(c3cccc(C)c3)n3ncnc3N2)cc1` (centres undefined), the cell count in assay [1] came out at 666. Further, the inhibition in assay [1] is 0.3% (inactive); in assay [3], -13.6% (inactive); in assay [7], -8.73% (inactive); in assay [8] it was 10.7% (inactive). In addition, the inhibition of aggregation in assay [2] is -18.7% (inactive). Besides, the figures for the nuclei count in assay [2] and in assay [3] were 90.6% and 109%, respectively. In assay [4], the fluorescence slope was -0.622 (inactive). The NADPH fluorescence slope in assay [5] is 1.7e-06 (inactive). Besides, the slope in assay [6] was 0.0075 (inactive).

Consider `CC1(C)CC(=O)C2=C(C1)OC(N)=C(C#N)C2C1CC=CCC1` (centres undefined), for which, in assay [1], the cell count was determined as 569. Further, the inhibition in assay [1] is 2.4% (inactive); in assay [3] it was -52% (inactive); in assay [7], 16% (inactive); in assay [8] it was 22.1% (inactive). In addition, the inhibition of aggregation in assay [2] was 1.3% (inactive). Also, the figures for the nuclei count in assay [2] and in assay [3] were 119% and 89.2%, respectively. Besides, the fluorescence slope in assay [4] is -0.556 (inactive). In assay [5], the NADPH fluorescence slope was -1.7e-05 (inactive). For the same molecule, the slope in assay [6] is 0.00554 (inactive).

Take `Cc1ccc2c(c1)NC(=O)C(CC(=O)NC1CCCCC1C)O2` (centres undefined): in assay [1], the cell count came out at 611. Also, the inhibition was 2% (inactive) in assay [1], 21.5% (inactive) in assay [3], 9.73% (inactive) in assay [7] and 1.78% (inactive) in assay [8]. The inhibition of aggregation in assay [2] was 22% (inactive). Besides, the nuclei count was found to be 86.3% in assay [2] and 114% in assay [3]. Moreover, the fluorescence slope in assay [4] is -0.51 (inactive). In assay [5], the NADPH fluorescence slope is -4.1e-05 (inactive). Also, the slope in assay [6] is 0.00567 (inactive).

On to `CC1(C)CNC(=O)CC(C)(C)N1O`, for which the cell count in assay [1] is 379. In addition, the inhibition in assay [1] was 4% (inactive); in assay [3], -66.8% (inactive); in assay [7], -4.83% (inactive); in assay [8] it was 19.7% (inactive). Further, the inhibition of aggregation in assay [2] was 7.9% (inactive). Further, the nuclei count in assay [2] is 89.4%; in assay [3], 110%. Further, the fluorescence slope in assay [4] was -0.497 (inactive). In addition, in assay [5], the NADPH fluorescence slope is -6.2e-06 (inactive). Also, in assay [6], the slope was 0.00315 (inactive).

With `CCN(CC)C(=O)C1=C(C)Nc2nnnn2C1c1cccnc1` (centres undefined), in assay [1], the cell count was 346. Moreover, the inhibition in assay [1] is 9.3% (inactive); in assay [3] it was -55.9% (inactive); in assay [7], 11.8% (inactive); in assay [8], 16.8% (inactive). Moreover, the inhibition of aggregation in assay [2] was 11.2% (inactive). For the same molecule, the nuclei count is 102% in assay [2] and 109% in assay [3]. The fluorescence slope in assay [4] was -0.567 (inactive). In addition, the NADPH fluorescence slope in assay [5] was 1.1e-05 (inactive). In addition, in assay [6], the slope was 0.0059 (inactive).

Turning to `CC1(C)CC(=O)C=C(NC2CCS(=O)(=O)C2)C1` (centres undefined), the cell count in assay [1] amounted to 624. Further, the inhibition was 11.3% (inactive) in assay [1], 10.6% (inactive) in assay [3], 15.5% (inactive) in assay [7] and 39.3% (inactive) in assay [8]. In addition, the inhibition of aggregation in assay [2] is 5.8% (inactive). Moreover, the nuclei count in assay [2] was found to be 59.6%; in assay [3], 100%. The fluorescence slope in assay [4] is -0.561 (inactive). Besides, the NADPH fluorescence slope in assay [5] is 1.2e-05 (inactive). Moreover, the slope in assay [6] is 0.00618 (inactive).

For `Cn1nnnc1SCc1cn2cccnc2n1`, in assay [1], the cell count amounted to 227. Further, the inhibition was 0.3% (inactive) in assay [1], -25.9% (inactive) in assay [3], 9.85% (inactive) in assay [7] and 9.08% (inactive) in assay [8]. Moreover, the inhibition of aggregation in assay [2] is 9.5% (inactive). In addition, the nuclei count stood at 97.2% in assay [2] and 117% in assay [3]. Moreover, in assay [4], the fluorescence slope is -0.106 (inactive). In addition, in assay [5], the NADPH fluorescence slope is 2.9e-05 (inactive). Also, the slope in assay [6] is 0.00615 (inactive).

As for `N[C@@H](Cc1ccccc1)c1nnc2sc(SCc3ccccc3)nn12`, the cell count in assay [1] worked out at 444. Also, the inhibition in assay [1] was -5.5% (inactive); in assay [3] it was -15.7% (inactive); in assay [7] it was 10.2% (inactive); in assay [8], 98.1% (active). Besides, the inhibition of aggregation in assay [2] is -1.7% (inactive). The nuclei count stood at 84.8% in assay [2] and 114% in assay [3]. Further, the fluorescence slope in assay [4] is -0.43 (inactive). For the same molecule, the NADPH fluorescence slope in assay [5] is -1.6e-06 (inactive). Besides, the slope in assay [6] was 0.00539 (inactive).

`Cn1c(CNc2nc(-c3ccccc3)cs2)nnc1SCC(=O)N1CCc2ccccc21`: in assay [1], the cell count worked out at 628. For the same molecule, the inhibition was 11.1% (inactive) in assay [1], -65.9% (inactive) in assay [3], -7.07% (inactive) in assay [7] and 5.89% (inactive) in assay [8]. For the same molecule, in assay [2], the inhibition of aggregation is 18.4% (inactive). For the same molecule, the nuclei count in assay [2] came to 91.5%; in assay [3] it was 140%. In addition, the fluorescence slope in assay [4] is -0.595 (inactive). For the same molecule, the NADPH fluorescence slope in assay [5] was -3e-05 (inactive). Further, the slope in assay [6] was 0.00569 (inactive).

As for `CCOc1ccc(S(=O)(=O)N2CCN(C(=O)c3cccn3C)CC2)cc1`, the cell count in assay [1] was 431. Also, the inhibition in assay [1] is 2% (inactive); in assay [3], -88.3% (inactive); in assay [7], 13.9% (inactive); in assay [8], 19.3% (inactive). In addition, the inhibition of aggregation in assay [2] is -7.2% (inactive). In addition, the values for the nuclei count in assay [2] and in assay [3] were 95.6% and 105%, respectively. The fluorescence slope in assay [4] is -0.502 (inactive). Also, the NADPH fluorescence slope in assay [5] was -9e-06 (inactive). In assay [6], the slope is 0.00499 (inactive).
